LDHA block = blocks human lactate dehydrogenase A. AID 1347041. P00338. purified LDHA, NADH/diaphorase-resazurin fluorescence; active compounds read low. activity change, % (values are at about 110 or 230 µM). hit rate 0.15% among 480,000; in the data active means activity change below about -30%; inconclusive means mostly about -25% to -30%
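Resorufin fluorescence (ex540/em590), read at 0 and 20 min after diaphorase/resazurin addition, reports the NADH left after a 5 min room-temperature reaction of 2 nM human LDH5 with 0.06 mM NADH and 0.2 mM pyruvate.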
TRPV1 PAM = potentiators of human vanilloid receptor 1 (TRPV1); AID 540277; potentiation, % at 8.33 µM; hit rate 0.02% among 320,000; TRPV1-expressing cells, Fluo-8 calcium influx, capsaicin EC20 potentiation; in the data active means potentiation above about 80%; inconclusive means between about 30% and that limit
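Fluo-8 calcium influx in TRPV1-expressing cells, kinetic read (ex 480/em 520 nm). Compound added and read 3 min for agonist activity, followed by capsaicin at EC20 final and 2 min further read for enhancement.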
TRPML1 agonist = activates the human TRPML1 channel; Q9GZU1; TRPML1-expressing cells, Ca2+ dye fluorescence, FDSS; activation, % (test concentration not listed); hit rate 0.12% among 410,000; in the data active means activation above about 50%; inconclusive means mostly about 30% to 49%
Target sequence (Q9GZU1 whole entry, looked up): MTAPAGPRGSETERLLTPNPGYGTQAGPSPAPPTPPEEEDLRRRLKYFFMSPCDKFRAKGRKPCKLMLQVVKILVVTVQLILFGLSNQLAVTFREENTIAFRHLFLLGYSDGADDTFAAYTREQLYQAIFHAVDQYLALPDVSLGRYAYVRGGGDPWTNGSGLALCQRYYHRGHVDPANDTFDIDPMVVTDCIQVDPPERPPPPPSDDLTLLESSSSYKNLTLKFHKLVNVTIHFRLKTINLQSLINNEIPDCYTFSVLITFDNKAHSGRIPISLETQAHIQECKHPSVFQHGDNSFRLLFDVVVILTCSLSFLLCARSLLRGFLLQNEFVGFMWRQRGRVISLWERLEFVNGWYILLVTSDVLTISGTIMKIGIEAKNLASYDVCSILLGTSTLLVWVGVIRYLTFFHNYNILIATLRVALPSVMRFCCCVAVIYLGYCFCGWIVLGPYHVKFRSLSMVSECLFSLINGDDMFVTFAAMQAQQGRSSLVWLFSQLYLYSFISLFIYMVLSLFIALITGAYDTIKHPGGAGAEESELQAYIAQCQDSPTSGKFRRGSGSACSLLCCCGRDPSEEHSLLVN
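Cells: TRPML1-DL, 1X Tet inducer, ~16 h at 37 degrees C/5% CO2. Dye: ABD Ca8 no-wash + quencher, 45-90 min RT. Read: 10 s baseline, compound add, 110 s agonist phase; 54-4 EC80 (4uM final), 110 s antagonist phase.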
TRPV1 agonist = human TRPV1 agonism. TRPV1-expressing cells, Fluo-8 calcium influx, agonist mode. activation, % at 8.33 µM. hit rate 0.19% among 320,000; in the data active means activation above about 80%; inconclusive means between about 30% and that limit
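TRPV1-expressing cells were cultured overnight at 35.5C and loaded with Fluo-8 calcium dye for 40 to 90 min at room temperature. After a 10 s baseline, compound was added and calcium influx was read kinetically for 3 min (ex 480/em 520 nm).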
TRPML1 blocker = blocks the human TRPML1 channel. Q9GZU1. TRPML1-inducible cells, Ca2+ dye fluorescence, FDSS; active compounds read low; inhibition of EC80 agonist-evoked calcium signal. activity change, negative = inhibition, % (concentration not given with the values). hit rate 0.02% among 390,000; in the data active means activity change below about -50%; inconclusive means between about -30% and that limit;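 further: stimulus is agonist 54-4 at its EC80 concentration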
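Calcium fluorescence in TRPML1-DL cells induced overnight with Tet: a 110 s read after compound pin addition, then a 110 s antagonist read after challenge with 54-4 at 4 uM final (EC80).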
Numbers stand for hits. Hits are enriched below; roughly 0.41% of the tested compounds scored in any of these assays.

Results for N#C/C(=C/c1ccc(N2CCCCC2)o1)C(=O)Nc1ccc2ccccc2c1 ?
LDHA block: inactive; TRPV1 PAM: inactive; TRPML1 agonist: 51; TRPV1 agonist: inconclusive; TRPML1 blocker: inactive

Results for Cc1cccc(Cn2nnc3ccccc32)c1O ?
LDHA block: inactive; TRPV1 PAM: inactive; TRPML1 agonist: inactive; TRPV1 agonist: inactive; TRPML1 blocker: inactive

What do the screens show for `CCC(C)c1ccc(NC(=O)N2CCOCC2)cc1` (stereo not drawn)?
LDHA block: inactive; TRPV1 PAM: inactive; TRPML1 agonist: inactive; TRPV1 agonist: 93; TRPML1 blocker: inactive

How did O=CNC12CCC3CC(CC(C3)C1)C2 do in these assays?
LDHA block: inactive

What do the screens show for `C[C@H]1CN([C@@H](C)CO)C(=O)CCCn2nncc2CO[C@H]1CN(C)S(=O)(=O)c1cccc(F)c1`?
LDHA block: inactive; TRPML1 agonist: inactive; TRPML1 blocker: -65

What do the screens show for `O=C(Nc1ccccc1)c1csc(-c2ccccc2)n1`?
LDHA block: inactive; TRPV1 PAM: inactive; TRPML1 agonist: inactive; TRPV1 agonist: 85; TRPML1 blocker: inactive

How did CCCNC(=O)Nc1c(NCCC)c2ccccc2oc1=O do in these assays?
LDHA block: inactive

What do the screens show for `COc1cccc(Nc2ncnc3c2cnn3-c2cccc(C)c2)c1`?
LDHA block: inactive; TRPV1 PAM: inactive; TRPML1 agonist: inactive; TRPV1 agonist: inactive; TRPML1 blocker: inactive

Results for Cc1cccc(NCCC#N)c1C ?
LDHA block: inactive

Results for CCC(=O)N1CCc2cc(S(=O)(=O)NC(CC(C)C)C(=O)NCc3ccc(F)cc3)ccc21 (stereo not drawn) ?
LDHA block: inactive; TRPML1 agonist: inactive; TRPML1 blocker: inactive

How did O=C(NCC1COc2ccccc2O1)c1cccs1 (stereo not drawn) do in these assays?
LDHA block: inactive; TRPV1 PAM: inactive; TRPML1 agonist: inactive; TRPV1 agonist: inactive; TRPML1 blocker: inactive

Results for O=C(/C=C/c1ccccc1)NC(=S)NNC(=O)c1ccccc1 ?
LDHA block: inactive

What do the screens show for `Cc1cccc(N2CCN(C(=O)c3cnn(-c4ccc(F)cc4F)c3C3CCN(C(=O)OC(C)(C)C)CC3)CC2)c1C`?
LDHA block: inactive; TRPML1 agonist: 93; TRPML1 blocker: -63

How did CSc1cccc(NC(=O)N(C)CCc2noc(-c3ccc(C(=O)N4CCCCC4)cc3)n2)c1 do in these assays?
LDHA block: inactive

What do the screens show for `COc1ccc(-c2csc3c2NC(=O)CC3c2cc(C)ccc2C)cc1` (stereo not drawn)?
LDHA block: inactive

How did O=C(N/N=C/c1ccc(-c2ccc(S(=O)(=O)Nc3ncccn3)cc2)o1)c1cc2ccccc2cc1O do in these assays?
LDHA block: -46; TRPV1 PAM: inactive; TRPML1 agonist: inactive; TRPV1 agonist: inactive; TRPML1 blocker: inactive

How did CC1CC(C)C[N+](=C2C=C(N3CCCC3)CC(C)(C)C2)C1 (stereo not drawn) do in these assays?
LDHA block: -99; TRPV1 PAM: inactive; TRPML1 agonist: inactive; TRPV1 agonist: inactive; TRPML1 blocker: inactive

Results for COc1cc(/C=C2/SC(=S)N(Cc3ccccc3)C2=O)cc(Cl)c1O ?
LDHA block: inactive; TRPV1 PAM: inactive; TRPML1 agonist: 64.7; TRPV1 agonist: inconclusive; TRPML1 blocker: inactive

How did O=C(O)c1ccccc1CSc1nc2ccccc2n1Cc1ccccc1C(=O)O do in these assays?
LDHA block: -32; TRPV1 PAM: inactive; TRPML1 agonist: inactive; TRPV1 agonist: inactive; TRPML1 blocker: inactive

How did COc1cc2c(c(OC)c1)C(c1cccc(F)c1F)CC(=O)N2 (stereo not drawn) do in these assays?
LDHA block: inactive; TRPML1 agonist: 57; TRPML1 blocker: inactive

How did O=C(Nc1ccc(F)cc1F)c1ccc(-n2cccn2)nc1 do in these assays?
LDHA block: inactive; TRPV1 PAM: inactive; TRPML1 agonist: inactive; TRPV1 agonist: inconclusive; TRPML1 blocker: inactive

What do the screens show for `O=C(NCc1ccccc1Cn1cccn1)c1cn[nH]c1-c1ccc(F)cc1`?
LDHA block: inactive

What do the screens show for `O=C(c1ccncc1)N1CCN(C2CCC(c3ccccc3)CC2)CC1` (stereo not drawn)?
LDHA block: -32; TRPV1 PAM: inactive; TRPML1 agonist: inactive; TRPV1 agonist: inactive; TRPML1 blocker: inactive

How did C[C@H]1CN([C@@H](C)CO)C(=O)CCCn2cc(nn2)CO[C@@H]1CN(C)S(=O)(=O)c1ccc2c(c1)OCCCO2 do in these assays?
LDHA block: inactive; TRPML1 agonist: inactive; TRPML1 blocker: inactive

What do the screens show for `CCCNc1c(NC(=O)Nc2ccccc2OCC)c(=O)oc2ccccc12`?
LDHA block: -30

How did O=C(/C=C/c1ccc(F)cc1)Nc1ccc2[nH]c(=O)[nH]c2c1 do in these assays?
LDHA block: inactive; TRPV1 PAM: inactive; TRPML1 agonist: inactive; TRPV1 agonist: 83; TRPML1 blocker: inactive

How did CS(=O)(=O)C1=NSC2=NC(=O)/C(=C\c3cccn3-c3ccc(Cl)cc3)C(=N)N21 do in these assays?
LDHA block: -109; TRPV1 PAM: inactive; TRPML1 agonist: inactive; TRPV1 agonist: inactive; TRPML1 blocker: inactive

How did O=C(O)c1ccc(/C=N/NC(=O)C2CC2)cc1 do in these assays?
LDHA block: inactive

Results for Cc1cc(N2CCCC2)nc(-c2ccccc2O)n1 ?
LDHA block: inactive; TRPV1 PAM: inconclusive; TRPML1 agonist: inactive; TRPV1 agonist: inactive; TRPML1 blocker: inactive

How did O=C(NCC1COc2ccccc2O1)c1ccc(Br)s1 (stereo not drawn) do in these assays?
LDHA block: inactive; TRPV1 PAM: inactive; TRPML1 agonist: inactive; TRPV1 agonist: 85; TRPML1 blocker: inactive

How did COc1ccc(-c2nc3cc(NC(=O)c4ccccc4)ccc3o2)cc1 do in these assays?
LDHA block: -39

How did Cc1nn(-c2ccccc2)c(C)c1/C=N/n1c(-c2ccccc2Br)n[nH]c1=S do in these assays?
LDHA block: inactive; TRPV1 PAM: inactive; TRPML1 agonist: inactive; TRPV1 agonist: inactive; TRPML1 blocker: -69

How did C[C@@H]1CN([C@@H](C)CO)C(=O)CCCn2nncc2CO[C@H]1CN(C)C do in these assays?
LDHA block: inactive; TRPML1 agonist: inactive; TRPML1 blocker: inactive

What do the screens show for `COc1ccc(C(=O)/C(=C/c2ccco2)c2nc3ccccc3o2)cc1`?
LDHA block: inactive

How did O=C(Nc1cc(C(=O)Nc2ccc(S(=O)(=O)O)cc2S(=O)(=O)O)cc(C(=O)Nc2ccc(S(=O)(=O)O)cc2S(=O)(=O)O)c1)Nc1cc(C(=O)Nc2ccc(S(=O)(=O)O)cc2S(=O)(=O)O)cc(C(=O)Nc2ccc(S(=O)(=O)O)cc2S(=O)(=O)O)c1 do in these assays?
LDHA block: -38; TRPML1 agonist: inactive

How did CC(C)CC1Nc2ncnc(N3CCCCC3)c2N(Cc2ccc(Br)cc2)C1=O (stereo not drawn) do in these assays?
LDHA block: inactive; TRPV1 PAM: inactive; TRPML1 agonist: inactive; TRPV1 agonist: 82; TRPML1 blocker: inactive

Screens: PubChem BioAssay, National Center for Advancing Translational Sciences (NCATS)
